# Laboratory results: ChEMBL document CHEMBL1157539, “Thousands of chemical starting points for antimalarial lead identification” (Nature, 2010)
# Test system: HepG2
# Test: GSK_TCMDC: Percent inhibition of human HepG2 cell line. Test compounds present at 10uM.
# Type: functional
row,SMILES,Inhibition [%]
1,CN1CC=C(c2c[nH]c3ccc(OCc4ccccc4)cc23)CC1,0
2,CC[C@H]1CN2CC[C@H]1C[C@H]2[C@H](O)c1cc(N2CCCC2)nc2ccc(OC)cc12,0
3,CCCCCOc1ccc(CC(C)NCC(O)c2cccc(Cl)c2)cc1 (stereo unspecified),0
4,CC[C@H]1CN2CC[C@@H]1C[C@@H]2[C@@H](O)c1cc(-c2ccc(F)cc2)nc2ccc(OC)cc12.Cl,18
5,NC(=O)CN1CC=C(c2c[nH]c3ccc(Br)cc23)CC1,30
6,CC[C@H]1CN2CC[C@H]1C[C@H]2[C@H](O)c1cc(-c2ccc(SC)cc2)nc2ccc(OC)cc12.Cl,9
7,CCc1ccc(CN2CCC(CN(C(=O)c3ccccc3)c3ccc(Cl)cc3)CC2)cc1,12
8,O=C(NC1CCC(CN2CCC(c3c[nH]c4ccccc34)CC2)CC1)c1csc(-c2cccc(Cl)c2Cl)n1 (stereo unspecified),34
9,CO/C(=C\C=C\c1cc2cc(Cl)c(Cl)cc2[nH]1)C(=O)N[C@H]1CN2CCC1CC2,43
10,CC(C)(C)c1ccc(Cn2nc(C(=O)N3CCN(C(=O)C4CCCO4)CC3)c3ccccc32)cc1 (stereo unspecified),0
11,CS(=O)(=O)Nc1ccc2[nH]cc(C3CCN(CC4CCN(C(=O)/C=C/c5ccc(Cl)c(Cl)c5)CC4)CC3)c2c1,27
12,O=C(/C=C/c1ccc(Cl)c(Cl)c1)NCc1ccc(CN2CCC(c3c[nH]c4ccccc34)CC2)cc1,59
13,O=C(/C=C/c1ccc(Cl)c(Cl)c1)NCCCCCN1C2CCC1CC(c1c[nH]c3ccccc13)C2 (stereo unspecified),54
14,CC[C@H]1CN2CC[C@@H]1C[C@H]2[C@H](O)c1cc(N2CCOCC2)nc2ccc(OC)cc12,10
15,Fc1ccc(N(c2nc(-c3cc(F)cc(C(F)(F)F)c3)cs2)C2CCNCC2)cc1.O=C(O)C(F)(F)F,35
16,COc1ccc(C(=O)C2CC2CN2CC=C(c3c(C)[nH]c4ccccc34)CC2)cc1 (stereo unspecified),16
17,Cn1cc(CN2CCC(CCOC(c3ccccc3)c3ccccc3)CC2)cn1,27
18,COc1ccc(CCNCc2ccc3c(C)cc(N)nc3c2)cc1,12
19,Cl.O=C(CC1CCCC1)N(CC1CCN(Cc2ccc(C(F)(F)F)cc2)CC1)c1ccc(N2CCOCC2)c(F)c1,10
20,COc1ccc(CN2CCN(CCOC(c3ccccc3)c3ccccc3)CC2)c(O)c1,19
21,Cc1[nH]c2ccccc2c1C1=CCN(CCCCCNC(=O)/C=C/c2ccc(Cl)c(Cl)c2)CC1,28
22,C[C@@H](CC1CCCCC1)NCc1ccccc1O,9
23,CC(C)CN1CCC(N(C)c2cc(NC(=O)c3cccc(F)c3)ccn2)CC1.O=C(O)C(F)(F)F,8
24,O=C(Nc1cc(C(F)(F)F)cc(C(F)(F)F)c1)N1CCC(CN2CCC(c3c[nH]c4ccccc34)CC2)CC1,42
25,COc1ccc(C[C@@H](C)NC[C@H](O)c2cccc(Cl)c2)cc1F,6
26,CC[C@H]1CN2CC[C@H]1C[C@H]2[C@H](O)c1cc(-c2ccccc2F)nc2ccc(OC)cc12.Cl,13
